Reference: PubChem BioAssay (EPA / NIEHS)
Results filed as inconclusive are left out. The source made the active and inactive calls. How the source made its calls, unless noted: active means hit-call score of the fitted dose curve at least 0.9, where 1 is the maximum; inconclusive means response in the unintended direction; inactive means score below 0.9.

What was measured:
[1] = molecular target: Cellular tumor antigen p53 (Homo sapiens) (UniProt P04637); experiment: TOX21_p53_BLA_p2_ratio: Tox21 HCT-116 p53 Agonism Beta-lactamase Assay, Ratio, Phase 2 (AID 2283592)
Sequence of Cellular tumor antigen p53 (Homo sapiens) (P04637 whole entry, looked up): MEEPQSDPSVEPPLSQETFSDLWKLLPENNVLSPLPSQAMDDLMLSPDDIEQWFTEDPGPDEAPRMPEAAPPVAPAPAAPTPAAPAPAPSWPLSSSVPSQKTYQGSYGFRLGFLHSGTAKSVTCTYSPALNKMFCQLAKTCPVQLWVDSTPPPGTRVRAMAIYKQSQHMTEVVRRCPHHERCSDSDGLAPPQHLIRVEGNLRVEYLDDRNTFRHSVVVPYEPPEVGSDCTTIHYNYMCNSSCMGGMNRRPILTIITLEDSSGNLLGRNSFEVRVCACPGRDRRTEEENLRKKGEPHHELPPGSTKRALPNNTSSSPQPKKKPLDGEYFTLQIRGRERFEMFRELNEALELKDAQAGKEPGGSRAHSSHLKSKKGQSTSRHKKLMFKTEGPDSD
Method in brief: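 Cleaved-to-uncleaved substrate ratio (460 vs 530 nm) measured in HCT116 cells with an inducible beta-lactamase reporter linked to p53 activity. Compounds incubated 16 h at 37C before 2 h room-temperature CCF4-AM loading.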

[2] = TOX21_p53_BLA_p3_viability: Viability Assessment in the Tox21 HCT-116 p53 Agonism Beta-lactamase Assay, Phase 3 (AID 2283593);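 further: cells exposed to compound for 16 h before reading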
Method in brief: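 HCT116 cells, 4000/well, dosed 5 h after plating by pin transfer (217-fold dilution from DMSO stock) and incubated 16 h at 37C, 5% CO2. Viability read as ATP luminescence with CellTiter-Glo after 30 min at room temperature.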

[3] = molecular target: Cellular tumor antigen p53 (Homo sapiens) (UniProt P04637); experiment: TOX21_p53_BLA_p3_ratio: Tox21 HCT-116 p53 Agonism Beta-lactamase Assay, Ratio, Phase 3 (AID 2283596)
Method in brief: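 Cells were seeded at 4000/well, rested 5 h at 37C, then dosed with DMSO compound solutions (217-fold dilution) for 16 h. CCF4-AM substrate was loaded for 2 h at room temperature, and the 460/530 nm emission ratio was fitted for gain of signal versus DMSO.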

[4] = molecular target: Cellular tumor antigen p53 (Homo sapiens) (UniProt P04637); experiment: TOX21_p53_BLA_p5_ratio: Tox21 HCT-116 p53 Agonism Beta-lactamase Assay, Ratio, Phase 5 (AID 2283599)
Method in brief: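 HCT-116 p53-bla cells (4000/well) plated 5 h, dosed with compound (217-fold DMSO dilution) for 16 h at 37 C; CCF4-AM substrate 2 h at room temperature. Activity is the 460/530 nm emission ratio (405 nm excitation), fitted in gain-of-signal direction versus DMSO.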

[5] = TOX21_p53_BLA_p5_viability: Viability Assessment in the Tox21 HCT-116 p53 Agonism Beta-lactamase Assay, Phase 5 (AID 2283600)
Method in brief: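 Viability is taken from cellular ATP content, measured by luciferase luminescence in the same wells after the beta-lactamase ratio read. Cells are seeded at 4000 per well and exposed to DMSO-dissolved compounds, diluted 217-fold, for 16 h.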

[6] = molecular target: Cellular tumor antigen p53 (Homo sapiens) (UniProt P04637); experiment: TOX21_p53_BLA_p4_ratio: Tox21 HCT-116 p53 Agonism Beta-lactamase Assay, Ratio, Phase 4 (AID 2283601)
Method in brief: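 HCT-116 p53 beta-lactamase reporter cells (4000/well) preincubated 5 h, then compound (217-fold dilution of DMSO stock) for 16 h at 37C. CCF4-AM substrate added 2 h at room temperature; 460/530 nm emission ratio fitted upward versus DMSO.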

THRB (gene 7068) [7] = molecular target: THRB (gene 7068) (UniProt P10828); experiment: TOX21_TRB_BLA_Antagonist_Followup_ratio: Tox21 Thyroid Hormone Receptor beta Antagonism Beta-lactamase (BLA) Follow-Up Assay, Ratio (AID 2283958)
Sequence of THRB (gene 7068) (P10828 whole entry, looked up, the tested form may be a part): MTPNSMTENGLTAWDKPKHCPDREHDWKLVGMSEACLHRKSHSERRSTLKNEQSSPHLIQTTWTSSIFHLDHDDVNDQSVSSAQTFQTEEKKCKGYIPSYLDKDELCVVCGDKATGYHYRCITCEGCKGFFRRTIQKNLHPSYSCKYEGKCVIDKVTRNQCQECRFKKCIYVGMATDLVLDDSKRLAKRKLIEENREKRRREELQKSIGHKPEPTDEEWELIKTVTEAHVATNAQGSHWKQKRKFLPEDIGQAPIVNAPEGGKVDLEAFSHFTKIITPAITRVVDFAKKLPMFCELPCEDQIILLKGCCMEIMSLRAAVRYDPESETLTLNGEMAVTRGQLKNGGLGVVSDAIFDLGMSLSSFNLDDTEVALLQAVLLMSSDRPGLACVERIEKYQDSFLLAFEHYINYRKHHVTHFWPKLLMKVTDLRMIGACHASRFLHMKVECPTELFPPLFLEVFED
Method in brief: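 Read-out: blue/green (460:530 nm) ratio of cleaved to uncleaved CCF4-AM after 2 h at room temperature, fitted against DMSO baseline. HEK293T UAS-bla cells carrying GAL4-human TRβ LBD were exposed 18 h, 37C/5% CO2.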

[8] = TOX21_TRB_BLA_Antagonist_Followup_viability: Viability Assessment in the Tox21 Thyroid Hormone Receptor beta Antagonism Beta-lactamase (BLA) Follow-Up Assay (AID 2283961)
Method in brief: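 Cytotoxicity is measured in parallel with the antagonist-mode TRβ beta-lactamase screen, using ATP-coupled luciferase luminescence. Engineered HEK293T cells are treated for 18 h with 11-point compound series in triplicate.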

THRB (gene 7068) [9] = molecular target: THRB (gene 7068) (UniProt P10828); experiment: TOX21_TRB_COA_Antagonist_Followup_ratio: Tox21 Thyroid Hormone Receptor beta Antagonism through Coactivator Recruitment Follow-Up Assay, Ratio (AID 2283967)
Method in brief: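 GST-TRb LBD 5.0 nM + 0.10% BSA, compound added; fluorescein-SRC-2 peptide 200 nM, Tb-anti-GST Ab 2 nM. TR-FRET, ex 340 / em 520:495 ratio. Norm: DMSO 0%, T3 100%.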

[10] = molecular target: Retinoic acid receptor RXR-alpha (Homo sapiens) (UniProt P19793); experiment: TOX21_TR_RXR_BLA_Antagonist_Followup_ratio: Tox21 Thyroid Hormone Receptor beta Retinoid X Receptor alpha (RXRa) Antagonism Beta-lactamase (BLA) Follow-Up Assay, Ratio (AID 2283972)
Sequence of Retinoic acid receptor RXR-alpha (Homo sapiens) (P19793 whole entry, looked up, the tested form may be a part): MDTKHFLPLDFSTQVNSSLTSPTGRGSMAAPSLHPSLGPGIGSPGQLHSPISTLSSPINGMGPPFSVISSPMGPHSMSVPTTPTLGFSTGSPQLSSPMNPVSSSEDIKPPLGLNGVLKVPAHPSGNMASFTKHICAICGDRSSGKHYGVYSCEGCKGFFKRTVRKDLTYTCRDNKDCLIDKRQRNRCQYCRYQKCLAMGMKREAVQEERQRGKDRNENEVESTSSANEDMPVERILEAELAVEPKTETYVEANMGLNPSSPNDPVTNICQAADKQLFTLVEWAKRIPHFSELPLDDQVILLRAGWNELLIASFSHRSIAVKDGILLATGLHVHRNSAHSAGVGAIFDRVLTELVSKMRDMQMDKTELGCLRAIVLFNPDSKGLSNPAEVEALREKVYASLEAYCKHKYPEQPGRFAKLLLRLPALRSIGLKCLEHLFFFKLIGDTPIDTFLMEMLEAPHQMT
Method in brief: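 Antagonist mode used GAL4 UAS-driven beta-lactamase in HEK293T cells expressing RXRa, treated for 16 h with compound concentration series. Activity was taken from the blue/green (460:530 nm) ratio of cleaved to uncleaved substrate.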

[11] = TOX21_TR_RXR_BLA_Antagonist_Followup_viability: Viability Assessment in the Tox21 Thyroid Hormone Receptor beta Retinoid X Receptor alpha (RXRa) Antagonism Beta-lactamase (BLA) Follow-Up Assay (AID 2283979)
Method in brief: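 RXRa-bla HEK293T cells (2,500/well, phenol red-free DMEM, 2% charcoal-stripped FBS) were attached 5 h, then exposed to compounds at 11 concentrations in triplicate for 16 h at 37C. Viability measured by CellTiter-Glo ATP luminescence, bidirectional fitting versus DMSO.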

[12] = molecular target: Thyroid hormone receptor alpha (Rattus norvegicus) + Thyroid hormone receptor beta (Rattus norvegicus) (UniProt P18113+P63059); experiment: TOX21_TR_LUC_GH3_Agonist_Followup: Tox21 GH3 Thyroid Hormone Receptor Agonism Luciferase Follow-Up Assay (AID 2283939)
Sequence of Thyroid hormone receptor alpha (Rattus norvegicus) + Thyroid hormone receptor beta (Rattus norvegicus) (P63059 whole entry, looked up): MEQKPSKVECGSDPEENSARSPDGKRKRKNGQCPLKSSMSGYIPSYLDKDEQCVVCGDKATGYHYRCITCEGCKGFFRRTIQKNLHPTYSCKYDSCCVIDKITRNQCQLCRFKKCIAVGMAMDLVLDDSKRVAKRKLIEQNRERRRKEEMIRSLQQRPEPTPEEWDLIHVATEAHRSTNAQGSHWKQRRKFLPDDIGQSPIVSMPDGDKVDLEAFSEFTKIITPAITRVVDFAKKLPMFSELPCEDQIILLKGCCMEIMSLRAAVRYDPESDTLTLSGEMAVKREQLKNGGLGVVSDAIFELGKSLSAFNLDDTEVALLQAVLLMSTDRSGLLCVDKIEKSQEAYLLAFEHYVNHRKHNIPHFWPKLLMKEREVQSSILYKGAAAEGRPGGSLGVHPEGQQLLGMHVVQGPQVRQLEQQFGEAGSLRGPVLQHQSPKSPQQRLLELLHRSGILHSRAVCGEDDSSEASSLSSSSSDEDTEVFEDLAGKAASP
Sequence of Thyroid hormone receptor alpha (Rattus norvegicus) + Thyroid hormone receptor beta (Rattus norvegicus) (P18113 whole entry, looked up): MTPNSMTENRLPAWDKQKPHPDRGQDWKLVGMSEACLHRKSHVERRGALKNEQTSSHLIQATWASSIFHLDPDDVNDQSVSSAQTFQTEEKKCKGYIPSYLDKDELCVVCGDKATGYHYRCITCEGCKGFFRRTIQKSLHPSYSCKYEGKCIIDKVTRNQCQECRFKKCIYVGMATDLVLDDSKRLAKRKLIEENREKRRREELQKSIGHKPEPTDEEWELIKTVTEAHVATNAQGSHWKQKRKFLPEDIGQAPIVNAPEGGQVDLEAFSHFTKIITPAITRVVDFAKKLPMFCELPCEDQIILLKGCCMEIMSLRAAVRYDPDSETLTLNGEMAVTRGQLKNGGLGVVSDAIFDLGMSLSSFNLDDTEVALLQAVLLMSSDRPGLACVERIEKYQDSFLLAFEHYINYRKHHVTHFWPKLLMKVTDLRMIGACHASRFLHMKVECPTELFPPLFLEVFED
Method in brief: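 Agonist-mode confirmatory run: 15 concentrations (5 nM to 92 uM final) on GH3 rat pituitary cells, 24 h at 37C/5% CO2, T3 as positive control. Luminescence read with ONE-Glo after 30 min.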

THRA (gene 7067) = THRA (gene 7067) (UniProt P10827); experiment: TOX21_TRA_COA_Agonist_Followup_ratio: Tox21 Thyroid Hormone Receptor alpha Agonism through Coactivator Recruitment Follow-Up Assay, Ratio (AID 2283948; active means hit-call score of the fitted dose curve at least 0.9, where 1 is the maximum; inactive means score below 0.9)
Sequence of THRA (gene 7067) (P10827 whole entry, looked up, the tested form may be a part): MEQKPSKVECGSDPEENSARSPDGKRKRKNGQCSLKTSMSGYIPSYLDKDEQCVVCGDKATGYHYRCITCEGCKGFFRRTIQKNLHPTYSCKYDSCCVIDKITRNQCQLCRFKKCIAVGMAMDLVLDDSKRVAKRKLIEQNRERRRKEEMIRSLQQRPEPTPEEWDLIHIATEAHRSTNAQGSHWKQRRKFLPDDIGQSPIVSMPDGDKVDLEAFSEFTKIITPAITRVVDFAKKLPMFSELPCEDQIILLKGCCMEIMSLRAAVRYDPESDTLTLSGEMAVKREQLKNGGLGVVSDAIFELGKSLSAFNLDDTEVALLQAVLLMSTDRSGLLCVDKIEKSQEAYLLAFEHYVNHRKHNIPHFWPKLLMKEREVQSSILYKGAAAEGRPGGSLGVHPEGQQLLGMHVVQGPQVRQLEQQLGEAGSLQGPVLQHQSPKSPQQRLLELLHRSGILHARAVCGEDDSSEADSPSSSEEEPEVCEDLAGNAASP
Method in brief: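 First, compound was incubated with 2.5 nM GST-TRα LBD in 0.10% BSA. Next, 200 nM fluorescein-SRC-2 and 2 nM Tb-anti-GST antibody were added. Finally, the 520:495 nm ratio was normalized to DMSO and T3 controls.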

THRB (gene 7068) [13] = molecular target: THRB (gene 7068) (UniProt P10828); experiment: TOX21_TRB_BLA_Agonist_Followup_ratio: Tox21 Thyroid Hormone Receptor beta Agonism Beta-lactamase (BLA) Follow-Up Assay, Ratio (AID 2283954)
Method in brief: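 Agonist mode: compounds (11-point, triplicate) incubated 18 h with HEK293T cells carrying GAL4-DBD/human TRβ-LBD and UAS-β-lactamase. Blue/green (460/530 nm) FRET ratio read after 2 h CCF4-AM loading; CellTiter-Glo viability run in the same plates.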

THRB (gene 7068) [14] = molecular target: THRB (gene 7068) (UniProt P10828); experiment: TOX21_TRB_COA_Agonist_Followup_ratio: Tox21 Thyroid Hormone Receptor beta Agonism through Coactivator Recruitment Follow-Up Assay, Ratio (AID 2283963; active means hit-call score of the fitted dose curve at least 0.9, where 1 is the maximum; inactive means score below 0.9)
Method in brief: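 Cell-free TR-FRET coactivator recruitment: GST-tagged TRβ LBD (5.0 nM) with 0.10% BSA incubated with compound, then fluorescein-SRC-2 peptide (200 nM) and Tb-anti-GST antibody (2 nM) added. 520:495 nm ratio normalized to DMSO (0%) and T3 (100%).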

[15] = molecular target: Retinoic acid receptor RXR-alpha (Homo sapiens) (UniProt P19793); experiment: TOX21_TR_RXR_BLA_Agonist_Followup_ratio: Tox21 Thyroid Hormone Receptor beta Retinoid X Receptor alpha (RXRa) Agonism Beta-lactamase (BLA) Follow-Up Assay, Ratio (AID 2283968)
Method in brief: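 Read-out: blue/green (460:530 nm) FRET ratio from cleaved vs uncleaved CCF4 substrate, fitted for gain of signal relative to DMSO. Cells: HEK293T with RXRa-UAS-bla reporter; 16 h compound exposure, 11 concentrations, triplicate.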

Measured: AC50

CC[N+](CC)(CC)CCOc1ccc(/C=C/c2ccccc2)cc1
inactive: [1] | [2] | [3] | [4] | [5] | [6]

O=Cc1c(Cl)cccc1Cl
inactive: [1] | [2] | [3] | [4] | [5] | [6]

Cc1cc(O)c2c(c1)C(=O)c1cccc(O)c1C2=O
inactive: [1] | [2] | [3] | [4] | [5] | [6]

Oc1cn2c(n1)Nc1ccc(Cl)c(Cl)c1C2
inactive: [1] | [2] | [3] | [4] | [5] | [6]

CCCc1ccc(C(=O)O)cc1
inactive: [1] | [2] | [3] | [4] | [5] | [6]

CCCCOC(=O)/C=C\C(=O)OCCCC
inactive: [1] | [2] | [3] | [4] | [5] | [6]

C/C=C(\C)C=O
inactive: [1] | [2] | [3] | [4] | [5] | [6]

CCn1nc(C(=O)O)c(=O)c2cc3c(cc21)OCO3
inactive: [1] | [2] | [3] | [4] | [5] | [6]

N#Cc1c(F)cccc1F
inactive: [1] | [2] | [3] | [4] | [5] | [6]

CCCCCCCC(=O)Oc1c(Br)cc(C#N)cc1Br
inactive: [2] | [3] | [4] | [6]
active: [1] 67.3 µM

O=Cc1ccccc1[N+](=O)[O-]
active: [1] 70.6 µM | [4] 68 µM
inactive: [2] | [3] | [5] | [6]

CC(C)CC(C)(N)C#N (stereo unspecified)
inactive: [1] | [2] | [3] | [4] | [5] | [6]

CC(C)=O
inactive: [1] | [2] | [3] | [4] | [5] | [6]

CC(C(=O)O)c1cccc(Oc2ccccc2)c1 (stereo unspecified)
inactive: [1] | [2] | [3] | [4] | [5] | [6]

O=C(O)C(=O)Cc1c[nH]c2ccccc12
inactive: [1] | [2] | [3] | [4] | [5] | [6]

CN(CCCN1c2ccccc2CCc2ccccc21)CC(=O)c1ccc(Cl)cc1
inactive: [1] | [2] | [3] | [4] | [6]

CCC(CO)(CO)COCC(CC)(CO)CO
inactive: [1] | [2] | [3] | [4] | [5] | [6]

O=C(O)c1ccncc1
inactive: [1] | [2] | [3] | [4] | [5] | [6]

CCCCc1nc(Cl)c(CO)n1Cc1ccc(-c2ccccc2-c2nn[nH]n2)cc1
inactive: [1] | [2] | [3] | [4] | [5] | [6]

CC(C)(C)C(=O)OCOC(=O)[C@@H]1N2C(=O)[C@@H](NC(=O)[C@H](N)c3ccccc3)[C@H]2SC1(C)C
inactive: [1] | [2] | [3] | [4] | [6]

CCC(c1ccccc1)c1noc(CCN(CC)CC)n1 (stereo unspecified)
inactive: [1] | [2] | [3] | [4] | [6]

CCCOc1ccc2nc(NC(=O)OC)sc2c1
active: [1] 0.653 µM | [3] 3.42 µM | [4] 2.75 µM | [6] 1.66 µM
inactive: [2] | [5] | THRB (gene 7068) [7] | [8] | THRB (gene 7068) [9] | [10] | [11]

NCCCC[C@H](N)C(=O)O
inactive: [1] | [2] | [3] | [4] | [6]

C[C@]12CCC(=O)C=C1CC[C@@H]1[C@@H]2[C@@H](O)C[C@@]2(C)[C@H]1CC[C@]2(O)C(=O)COP(=O)(O)O
inactive: [1] | [2] | [3] | [4] | [5] | [6]

O=C(O)Cc1nn(Cc2ccc(Br)cc2F)c(=O)c2ccccc12
inactive: [1] | [2] | [3] | [4] | [5] | [6]

NCC(=O)CCC(=O)O
active: [12] 13.1 µM
inactive: [1] | [2] | [3] | [4] | [5] | [6] | THRA (gene 7067) | THRB (gene 7068) [13] | THRB (gene 7068) [14] | [15]

CCCCN(CCCC)CCCOC(=O)c1ccc(N)cc1
inactive: [1] | [2] | [3] | [4] | [6]
